# Source: PubChem BioAssay
# TrxR1 inh: blocks rat thioredoxin reductase 1; O89049; Potency, µM (series often up to 114 µM), inactives show top-dose activity change, negative = inhibition, actives largely listed as inhibitors; actives 1% (n = 390,000); recombinant rTrxR1, NADPH fluorescence consumption, selenite substrate; also: potency is read from the fitted curve at half-maximal effect; % is scaled to controls: 0 for no effect and ±100 for the full control effect; nearly all actives have a fitted effect of over 65% in size
#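 Rat TrxR1 (90 nM in the dispensed reagent) was pre-reduced with 400 uM NADPH for 5 min at room temperature, then incubated with compound for 15 min. After 400 uM selenite was added, NADPH fluorescence (Ex 340/Em 450 nm) was followed for 8 min.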
# IDH1 R132H inh: blocks human mutant IDH1 R132H enzyme | O75874 | IDH1-R132H enzyme, NADPH consumption, diaphorase/resazurin fluorescence | Potency, µM (series often up to 76.6 µM), inactives show at the highest dose activity change, negative = inhibition, most hits filed as inhibitors | actives 0.093% (n = 390,000); also: potency is read from the fitted curve at half-maximal effect; % is scaled to controls: 0 for no effect and ±100 for the full control effect; nearly all actives have a fitted effect of over 65% in size
#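 IDH1-R132H (0.5 ug/mL dispensed) in pH 7.5 Tris buffer was preincubated 30 min with compound, then given a substrate mix of 0.016 mM NADPH and 2 mM alpha-KG for 80 min at room temperature; remaining NADPH was read by diaphorase/resazurin fluorescence.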
# LDHA inh: LDHA (human) enzyme inhibition | P00338 | purified LDHA, NADH/diaphorase-resazurin fluorescence; hits give low values | activity change, % (values are at about 110 or 230 µM) | actives 0.15% (n = 480,000) | AID 1347041; in the data active = activity change below about -30%; inconclusive = mostly about -25% to -30%;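 also: plate controls were DMSO wells for no effect and wells without enzyme for full effect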
#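 Enzyme activity of human lactate dehydrogenase 5 (2 nM; 0.06 mM NADH, 0.2 mM pyruvate, 5 min, RT) is measured via a resazurin/diaphorase fluorescence readout of residual NADH.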
# TrxR1 substrate: substrates of rat thioredoxin reductase 1. actives 0.01% (n = 390,000). Potency, µM (top dose mostly 114 µM), for the others: at the highest dose activity change, negative = substrate turnover. AID 588456. purified TrxR1 substrate turnover, NADPH consumption readout. O89049; also: potency is read from the fitted curve at half-maximal effect; % is scaled to controls: 0 for no effect and ±100 for the full control effect; nearly all actives have a fitted effect of over 50% in size
#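 Rat TrxR1, dispensed at 90 nM, was prereduced with 400 uM NADPH (final) for 5 min at ~22 deg C, then incubated with compound 15 min before 400 uM selenite. A first-read NADPH fluorescence drop versus no-compound background flagged substrates.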
# GLS inhibitor: inhibitors of human glutaminase (GLS); GLS enzymatic activity, qHTS titration; AID 624170; actives 0.21% (n = 410,000); Potency, µM (series often up to 45.5 µM), for inactives: at the highest dose activity change, negative = inhibition, usual class: inhibitors; also: potency is read from the fitted curve at half-maximal effect; % is scaled to controls: 0 for no effect and ±100 for the full control effect
# Target sequence (O94925 whole entry, looked up): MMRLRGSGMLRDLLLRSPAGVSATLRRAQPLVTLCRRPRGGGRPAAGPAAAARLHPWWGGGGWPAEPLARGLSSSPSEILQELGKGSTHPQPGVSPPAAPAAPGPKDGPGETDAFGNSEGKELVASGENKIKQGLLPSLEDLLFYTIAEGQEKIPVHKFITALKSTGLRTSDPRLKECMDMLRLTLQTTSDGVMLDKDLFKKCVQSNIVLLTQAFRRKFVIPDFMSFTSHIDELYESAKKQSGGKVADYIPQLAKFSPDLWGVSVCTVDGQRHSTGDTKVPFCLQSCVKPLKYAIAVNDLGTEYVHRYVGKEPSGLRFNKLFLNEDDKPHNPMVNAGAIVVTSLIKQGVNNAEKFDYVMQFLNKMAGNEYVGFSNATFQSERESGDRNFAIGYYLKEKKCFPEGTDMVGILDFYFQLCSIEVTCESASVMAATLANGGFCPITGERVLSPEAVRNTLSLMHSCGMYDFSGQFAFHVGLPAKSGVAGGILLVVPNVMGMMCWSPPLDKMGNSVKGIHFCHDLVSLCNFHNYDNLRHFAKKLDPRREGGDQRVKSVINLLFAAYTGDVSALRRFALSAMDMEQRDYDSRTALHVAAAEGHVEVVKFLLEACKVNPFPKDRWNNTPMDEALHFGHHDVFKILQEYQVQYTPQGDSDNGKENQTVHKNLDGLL
#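 Read-out is an Amplex red fluorescence increase coupled through glutamate oxidase and HRP, measured before and after 30 min room-temperature incubation. hKGA is in 45 mM KH2PO4 (pH 8.2) with 0.02% Tween-20; glutamine added as 1mM solution.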
# PKM2 act: PKM2 (human) enzyme activation; P14618; purified PKM2, Kinase-Glo ATP luminescence, activation; response scale: 0% is enzyme alone, no compound; Potency, µM (top dose mostly 57.5 µM), inactives show at the top dose activation, usual class: activators; actives 0.34% (n = 260,000); AID 1631; also: potency is read from the fitted curve at half-maximal effect; % is scaled to controls: 0 for no effect and ±100 for the full control effect; nearly all actives have a fitted effect of over 55% in size
#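 ATP formation by purified human PK-M2, quantified via coupled luciferase luminescence after 1 h at room temperature with 0.1 mM ADP and 0.5 mM PEP final.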
# Resorufin autofl: interferes with resorufin fluorescence in IDH1 counter-screen | shares compounds with IDH1 R132H inh | Resorufin detection reagent fluorescence interference, cell-free | inhibition of signal, % at 51.2 µM | 750 tested, under 10 active | AID 623980;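 also: 0% = wells with normal resorufin and full inhibition = wells lacking resorufin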
# WT IDH1 inh: wild-type IDH1 (human) inhibition counterscreen | shares compounds with IDH1 R132H inh | WT IDH1 enzyme, NADPH diaphorase/resazurin fluorescence | Potency, µM (doses to about 115 µM), for the others: top-dose activity change, negative = inhibition, actives largely listed as inhibitors | actives 9% (n = 750) | AID 623995;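 also: potency is read from the fitted curve at half-maximal effect; 0% = full WT IDH1 enzyme control and full inhibition = no enzyme wells; nearly all actives have a fitted effect of over 55% in size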
# mIDH1 confirm: confirmation of human mutant IDH1 inhibitors; shares compounds with IDH1 R132H inh; IDH1 R132H enzyme, NADPH diaphorase/resazurin fluorescence; Potency, µM (top dose mostly 76.6 µM), without a hit: top-dose activity change, negative = inhibition, actives largely listed as inhibitors; actives 83% (n = 750); AID 624002; also: potency is read from the fitted curve at half-maximal effect; nearly all actives have a fitted effect of over 50% in size
# * marks the source's active call; other numbers are inactive results; ? = inconclusive; / = no result given; [ ] = another dose, or the depositor's remark. Hits are enriched below; roughly 1.4% of the tested compounds scored in any of these assays. Unless noted, calls follow the shape of the dose curve; as a rule, active = well fitted curve in the direction sought with a large enough effect; inconclusive = small, poorly fitted or top-dose-only effect, or another doubt; inactive = no such curve, though single readings can be large; an effect the other way counts as inactive or inconclusive.
SMILES,TrxR1 inh,IDH1 R132H inh,LDHA inh,TrxR1 substrate,GLS inhibitor,PKM2 act,Resorufin autofl,WT IDH1 inh,mIDH1 confirm
Cc1ccc(N(C(=O)c2snc(C(N)=O)c2N)C(C(=O)NC2CCCC2)c2ccc(C)o2)cc1 (stereo not given),-5.0%,?,-7.4,12.9%,3.1%,/,-0.6,3.0%,20µM*
COc1ccc(-c2nn(-c3ccccc3)cc2/C=C2/SC(=S)N(CCC(=O)O)C2=O)c(C)c1,-9.9%,46.5µM*,-23.0,-9.2%,?,-14.1%[11.5 µM],2.3,?,35.5µM*
Cc1ccccc1NCC(=O)c1ccc(Br)cc1,8.5%,?,1.6,7.6%,7.9%,3.1%,1.9,103.0%,44.7µM*
CCNC(=O)/C(C#N)=C/c1c(N(Cc2ccccc2)Cc2ccccc2)nc2ccccn2c1=O,14.2%,?,-0.4,1.6%,18.4%,0.4%,-4.1,1.2%,20µM*
CCc1ccc(C(NC(=O)Cn2nc(C)c3ccccc3c2=O)C(C)C)cc1 (stereo not given),/,/,-6.1,/,/,/,/,/,/
CCN(CCO)c1ncnc2c1sc1nc(C(C)C)c3c(c12)CC(C)(C)OC3,9.2%,?,4.6,4.5%,2.2%,-7.6%,-13.0,7.08µM*,6.31µM*
CCOC(=O)c1ccccc1NC(=O)c1ccc2c(SCC(=O)O)c3c(nc2c1)CCCC3,-7.8%,41.4µM*,0.8,0.7%,?,/,-1.6,70.8µM*,15.8µM*
CCN(CC)C(=O)c1sc2c(c1C)c(=O)n(-c1ccccc1)c(=O)n2Cc1c(C)cc(C)cc1C,17.6%[57.1 µM],39.8µM*,0.1,6.6%[57.1 µM],4.5%,/,-5.5,-4.8%,35.5µM*
COc1cc(O)c(NC(C)=O)c2nonc12,-0.7%,20.1%,14.7,-21.5%,17.7%,7.5%,/,/,/
COc1ccc(C)cc1NC(=O)c1ccc2c(SCC(=O)O)c3c(nc2c1)CCCC3,-2.6%,0.0%,-9.6,-3.7%,8.2%,-0.5%,/,/,/
Cc1ccc(Sc2ccc(NC(=O)CCl)cc2)c(C)c1,?,52.1µM*,-0.1,-3.4%,-0.4%,?,3.5,?,44.7µM*
CCOc1ccc2c(c1)C(NC(C)=O)C(=O)N2CCN1CCOCC1 (stereo not given),9.8%,29.3µM*,3.7,6.7%,13.4%,/,3.2,79.4µM*,25.1µM*
COc1ccc(C(C(=O)Nc2ccc(C(C)C)cc2)N(Cc2ccco2)C(=O)CC2NC(=O)NC2=O)cc1 (stereo not given),32.1%[57.1 µM],?,1.0,-16.2%[57.1 µM],-2.8%,0.9%,-10.2,-6.0%,31.6µM*
COc1cccc(C2c3c(-c4ccccc4O)n[nH]c3C(=O)N2CCc2ccc(OC)c(OC)c2)c1 (stereo not given),16.7%,?,-11.7,2.0%,13.4%,/,-0.7,9.9%,25.1µM*
